HTT aggregate: mutant huntingtin aggregation inhibition | PC12 HttQ103-GFP aggregates, Acumen cytometry, 40 h | Potency, µM (highest dose often 46.1 µM), for inactives: at the highest dose activity change, negative = inhibition, actives largely listed as inhibitors | 220,000 compounds, 1.1% hits; note: % is set by controls: 0 for no effect and ±100 for the full control effect; nearly all actives have a fitted effect of over 60% in size
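Huntingtin Q103 exon 1–GFP aggregates in induced PC12 cells (100 nM tebufenozide) were quantified by cytometry from lysates, with compounds dosed in titration.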
ATXN2 expr inh: inhibitors of ATXN2 expression; HEK-293 ATXN2-luciferase reporter, luminescence, 24 h; Potency, µM (highest dose often 57 µM), for the others: at the top dose activity change, negative = inhibition, hits mostly inhibitors; 360,000 compounds, 0.72% hits; note: % is set by controls: 0 for no effect and ±100 for the full control effect; nearly all actives have a fitted effect of over 55% in size
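ATXN2-luciferase reporter cells (luciferase flanked by upstream and downstream ATXN2 gene portions) were treated 24 h at 37 °C with compounds at up to 57 uM. SteadyGlo luminescence gave expression; GF-AFC fluorescence gave viability.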
HTT ATP protect: protects HTT-Q103 PC12 cells, measured by ATP; PC12 HTT-Q103 induced, cytoprotection, ATP luminescence, 40 h; Potency, µM (titrated, usually from 56.4 µM), for inactives: cytoprotection (ATP increase), hits mostly activators; 230,000 compounds, 0.14% hits; note: % of control where 0% means no effect; nearly all actives have a fitted effect of over 45% in size
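Rat PC12, Q103 Htt exon1-GFP fusion, ecdysone promoter; tebufenozide inducer 100 nM final; compound titration; qHTS, 1500 cells/well; ATPlite luminescent read.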
HepG2 viability: kills HepG2 cells in TGF-b inhibitor counter-screen. 410,000 compounds, 0.76% hits. AID 588856. HepG2 CAGA-GFP viability, ATP luminescence, 18 h. Potency, µM (top dose mostly 46.1 µM), for the others: top-dose activity change, negative = cytotoxicity, actives largely listed as cytotoxic
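HepG2 CAGA-GFP cells (1000/well, DMEM with 1% FBS) received compound, then TGF-beta at 500 pg/mL final, and were incubated 18 hours at 37 degrees C. Viability was read by CellTiter-Glo luminescence. Media-only wells were set as complete cell-killing and DMSO as no toxicity.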
TGFb SMAD3 inh: inhibitors of TGF-b signaling | 410,000 compounds, 1.2% hits | Potency, µM (doses to about 46.1 µM), for the others: at the top dose activity, negative = inhibition, usual class: inhibitors | HepG2 CAGA-GFP TGF-b/SMAD3 reporter, GFP fluorescence, 18 h; TGF-beta stimulated, 500 pg/mL final; note: % is set by controls: 0 for no effect and ±100 for the full control effect; nearly all actives have a fitted effect of over 65% in size
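Smad-responsive CAGA-GFP expression was quantified in HEPG2 cells exposed to compounds and 500 pg/mL final TGF-beta for 18 h at 37 degrees C; unstimulated wells defined full inhibition.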
S2 tox: reduces viability in counter-screen for ATXN expression inhibitors | S2 cells (HEK-293 line with an ATXN2-luciferase reporter) viability, CellTiter-Fluor protease fluorescence, 24 h | Potency, µM (doses to about 56.7 µM), most hits filed as cytotoxic | AID 651635 | 400,000 compounds, 0.49% hits; note: nearly all actives have a fitted effect of over 40% in size
* hit, by the source's call; i = inactive; ? = inconclusive; . = no result given; ! = not confirmed by another sample; [ ] = dose if it differs, or a comment. Compounds with a hit are over-represented: about 2.8% of the library has one in this group of screens. Calls come from the whole dose curve; as a rule, active = well fitted curve in the direction sought with a large enough effect; inconclusive = small, poorly fitted or top-dose-only effect, or another doubt; inactive = no such curve, though single readings can be large; an effect the other way counts as inactive or inconclusive. Potency is the fitted concentration of half-maximal effect.

SMILES	HTT aggregate	ATXN2 expr inh	HTT ATP protect	HepG2 viability	TGFb SMAD3 inh	S2 tox
CCCS(=O)(=O)NCc1c(C)ncc2c1CCN(C(=O)/C=C/c1ccccc1)C2	.	.	.	.	.	i
COc1ccc(CCNc2ncnc3c2oc2ccccc23)cc1OC	2µM*	28.2µM*	-43.9%	-41.0%	?	.
CC(C)c1ccc(/C=C(\C#N)c2nc(-c3ccc(O)cc3)cs2)cc1	.	?	.	17.8µM*	?	i
CC(=O)c1ccc(N2CCN(C(=O)Nc3ccc(F)cc3F)CC2)cc1	-2.5%	-3.4%[11.3 µM]	-7.0%	-11.0%	-19.9%	i
C=CCNC(=O)c1onc(CSc2ccc(F)cc2)c1C(=O)NCC=C	.	-12.9%	.	-9.0%	1.1%	i
Cc1ccc(C(=O)CC2(O)C(=O)N(Cc3ccccc3Cl)c3ccccc32)o1 (stereo not drawn)	3.16µM*	0.4%	-32.7%	0.6%	2.7%	i
COc1ccc(-c2nc3cnccn3c2Nc2ccc(C)cc2)cc1	8.7%	-26.4%	-6.7%[10 µM]	-2.0%	?	?
Cc1ccccc1C(=O)Nc1ccc(-c2nc3ccc(C(=O)c4ccccc4)cc3[nH]2)cc1	11.2µM*	-3.1%	-67.8%	1.2%	22.8%	i
CCC(=O)N1CCN(c2ccc(Cl)cc2NC(=O)c2ccc([N+](=O)[O-])o2)CC1	.	?	.	-13.8%	?	i
Nn1cnc2c(c1=O)C1(CCCCC1)Cc1ccccc1-2	0.5%	-12.8%	.	11.2µM*	8.91µM*	i
Cc1ccc(OCC(=O)Nc2cc(-c3nc4cc(Cl)ccc4o3)ccc2C)c(C)c1	.	.	.	6.4%	-4.9%	.
O=C(COC(=O)c1ccccc1)Nc1ncc([N+](=O)[O-])s1	.	19.0%	.	-9.1%	-23.6%	i
COC(=O)[C@@]1(Cc2ccc(OC)cc2)[C@@H]2C(=CC(=O)[C@H]2CC(=O)C(=O)N2CCCC2)CN1C(=O)c1ccccc1	?	?	7.08µM*	-45.7%	?	28.2µM*
CC(C)N1CCc2c(sc(NC(=O)c3ccc(S(=O)(=O)N4CCc5ccccc54)cc3)c2C(N)=O)C1	-8.3%[9.22 µM]	?	-13.0%[10 µM]	12.6µM*	?	?
COc1ccc(CCNc2nc(C)nc3c2oc2ccccc23)cc1OC	?	?	-68.1%[10 µM]	-24.5%	-9.2%	i
CCn1c2c(c(=N)c3c1CCC3)CCC2	-3.2%	-22.9%[11.3 µM]	0.1%[10 µM]	12.3%	-4.7%	i
COc1ccc(/C=C/C(=O)c2ccc([N+](=O)[O-])o2)cc1	.	?	.	-57.6%	?	?
CN(Cc1ccccc1)C(=O)c1ccc(Nc2nc(C(N)COCc3ccccc3)cs2)nc1 (stereo not drawn)	.	?	.	-34.5%	?	?
Cc1ccc2c(c1)N(CC(=O)NCCN1CCOCC1)C(=O)CO2	.	.	-7.0%	.	.	.
O=C(COC(=O)CCc1ccccc1)Nc1cc(S(=O)(=O)N2CCOCC2)ccc1N1CCCC1	-0.8%	-1.6%	-34.9%	1.3%	6.9%	i
Fc1ccc(-c2nnc(CN3CCC(c4nc5ccccc5s4)CC3)o2)cc1	11.2µM*	12.5%	-19.8%	-9.6%	-15.8%	i
COc1cc2c(cc1OC)C(c1ccc(-c3ccc(Cl)c(Cl)c3)o1)=NCC2	8.91µM*	?	8.2%[10 µM]	11.2µM*!	11.2µM*	i
CCOc1ccc(NC(=O)c2ccc(NC(=S)NC3CCCCC3)cc2)cc1	0.5%	-37.2%	-120.8%	17.8µM*	?	?
COc1ccc(-c2nc(N/N=C(\C)c3ccc(O)cc3)c3ccccc3n2)cc1	7.9%[9.22 µM]	?	-19.5%[10 µM]	-94.2%	14.1µM*	?
CN(C(=O)C=Cc1ccco1)c1ccccc1	.	1.0%	.	-55.0%	-5.5%	i
SMILES	HTT aggregate	ATXN2 expr inh	HTT ATP protect	HepG2 viability	TGFb SMAD3 inh	S2 tox
O=C(Cn1cnc([N+](=O)[O-])n1)N/N=C/c1cc(Cl)ccc1O	11.2µM*	?	-87.8%	-30.1%	-7.9%	i
COc1cc(S(N)(=O)=O)cc(C(=O)O)c1OC	.	4.3%	.	.	.	i
CCN1C(=O)[C@@H]2Cc3c([nH]c4ccccc34)C(c3cc(OC)c(OC)c(OC)c3)N2C1=S (stereo partly drawn)	.	.	.	-27.1%	158.1%	i
CCOC(=O)/C(=C/c1ccc(OC(F)F)cc1)C1=Nn2c(nnc2-c2ccc(Cl)cc2)SC1	.	10µM*	.	3.16µM*	?	7.94µM*
CCCCc1ccc(NC(=O)N2CCN(c3cc(C)nc4ccccc34)CC2)c(C)c1	.	17.8µM*	.	-23.0%	?	?
O=[N+]([O-])c1ccc(CS(=O)c2ccccc2)cc1 (stereo not drawn)	.	2.4%	.	-24.8%	?	i
Cc1c(F)cc2c(=O)c(C(=O)O)cn3c2c1CCC3C (stereo not drawn)	.	9.9%	.	.	.	i
Cc1ccc(OCC(=O)N/N=C\c2ccc(C)o2)c([N+](=O)[O-])c1	-11.9%	7.1%	3.4%	3.7%	26.9%	i
Cc1cc(C)c(C#N)c(SCCS(=O)(=O)c2ccc(Cl)cc2)n1	6.2%[9.22 µM]	-27.1%	6.8%[10 µM]	8.8%	2.5%	i
Cc1csc(C)[n+]1CCC1CCCCC1	.	.	.	-4.5%	-18.1%	.
COc1ccccc1CCNCc1ccc(OC)c(OCc2ccccc2)c1	?	?	5.0%[10 µM]	-65.4%	0.5%	?
CCOC(=O)/C(=C\c1ccc(Cl)cc1)c1nc2sc(C)c(C)c2c(=O)[nH]1	?	?	3.1%[10 µM]	8.91µM*	?	.
O=C(NCCOc1ccccc1)c1ccc2c(c1)OCO2	-16.5%	4.47µM*	-52.8%	-9.6%	-19.3%	i
Cc1ccc(OCCN2CCN(c3ncnc4sc(C)c(C)c34)CC2)cc1	2.51µM*	-36.7%	-27.9%	-18.4%	-7.0%	i
CCOc1ccc(NC(=O)c2ccc(NC(=S)NC3CC3)cc2)cc1	31.9%	-31.0%[11.3 µM]	.	2.0%	-13.3%	i
CC(OC(=O)/C=C/c1ccc2ccccc2n1)C(=O)N(C)c1ccccc1 (stereo not drawn)	.	36.3%	.	3.5%	-8.1%	i
O=C(c1ccccc1)N1CCSc2sccc2C1=O	?	4.74µM*	6.2%	-8.2%	-9.3%	i
